# KDM5B inhibitor – blocks human KDM5B histone demethylase activity | Q9UGL1 | KDM5B demethylase, FDH-coupled NADH fluorescence (FDH is formaldehyde dehydrogenase) | Potency, µM (highest dose often 57.7 µM), actives largely listed as inhibitors | 220,000 tested, 2.6% active; active means well fitted inhibition curve with a large enough effect; further: nearly all actives have a fitted effect of over 70% in size
# Target sequence (Q9UGL1 whole entry, looked up): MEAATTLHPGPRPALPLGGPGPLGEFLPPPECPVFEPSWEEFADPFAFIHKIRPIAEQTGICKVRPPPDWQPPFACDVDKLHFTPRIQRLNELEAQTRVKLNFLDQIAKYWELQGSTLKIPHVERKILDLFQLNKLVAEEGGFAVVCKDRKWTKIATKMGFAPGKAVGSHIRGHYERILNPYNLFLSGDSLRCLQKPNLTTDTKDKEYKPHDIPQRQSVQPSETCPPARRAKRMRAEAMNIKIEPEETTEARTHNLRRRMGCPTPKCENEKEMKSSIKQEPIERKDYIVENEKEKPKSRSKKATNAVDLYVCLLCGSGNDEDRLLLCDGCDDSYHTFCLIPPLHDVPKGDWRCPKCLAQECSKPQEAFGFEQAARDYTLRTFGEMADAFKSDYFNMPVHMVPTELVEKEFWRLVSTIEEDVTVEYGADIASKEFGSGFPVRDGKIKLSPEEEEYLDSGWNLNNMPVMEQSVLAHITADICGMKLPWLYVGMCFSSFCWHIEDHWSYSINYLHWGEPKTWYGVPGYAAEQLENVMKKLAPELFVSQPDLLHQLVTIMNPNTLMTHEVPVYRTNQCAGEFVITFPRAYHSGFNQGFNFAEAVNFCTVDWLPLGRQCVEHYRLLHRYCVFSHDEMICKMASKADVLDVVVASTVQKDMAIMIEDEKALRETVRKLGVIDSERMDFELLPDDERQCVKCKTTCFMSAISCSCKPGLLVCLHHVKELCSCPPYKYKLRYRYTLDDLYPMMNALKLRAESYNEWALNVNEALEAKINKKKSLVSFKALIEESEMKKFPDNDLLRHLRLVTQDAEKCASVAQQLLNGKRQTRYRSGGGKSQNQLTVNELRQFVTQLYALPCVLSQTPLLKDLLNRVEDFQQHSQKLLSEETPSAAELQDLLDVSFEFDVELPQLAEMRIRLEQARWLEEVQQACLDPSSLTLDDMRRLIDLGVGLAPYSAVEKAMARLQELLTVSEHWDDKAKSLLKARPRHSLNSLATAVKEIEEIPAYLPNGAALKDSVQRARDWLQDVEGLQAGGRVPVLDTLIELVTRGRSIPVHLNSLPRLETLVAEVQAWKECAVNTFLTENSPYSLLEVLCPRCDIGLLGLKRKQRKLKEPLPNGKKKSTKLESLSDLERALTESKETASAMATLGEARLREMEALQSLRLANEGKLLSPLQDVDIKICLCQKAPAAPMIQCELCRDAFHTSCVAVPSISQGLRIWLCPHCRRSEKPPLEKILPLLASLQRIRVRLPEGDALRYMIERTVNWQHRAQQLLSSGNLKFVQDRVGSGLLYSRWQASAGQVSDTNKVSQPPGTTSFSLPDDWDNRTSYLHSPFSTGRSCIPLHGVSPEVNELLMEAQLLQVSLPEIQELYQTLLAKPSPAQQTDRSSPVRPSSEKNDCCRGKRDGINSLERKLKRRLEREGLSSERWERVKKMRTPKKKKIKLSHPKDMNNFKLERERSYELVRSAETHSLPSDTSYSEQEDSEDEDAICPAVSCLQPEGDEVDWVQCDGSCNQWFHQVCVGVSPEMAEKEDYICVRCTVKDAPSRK
#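 KDM5BΔAP (200 nM final) in 50 mM HEPES pH 7.5, 0.01% Tween-20 was preincubated 10 min at RT with compound over a concentration range. Substrate mix (H3K4me3 12.5 µM, α-KG 25 µM, Fe²⁺, ascorbate, NAD⁺, FDH) was added, and NADH fluorescence change over 30 min gave dose-response curves.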
# Hits are given with their value; 0 = inactive; ! = a repeat was not active. Shown is part of a subset that was picked to be rich in hits.
SMILES,KDM5B inhibitor
COCCN1CCC2(CCC1=O)CN(c1ccc(C#N)cn1)CCN2C (stereo unspecified),28.2µM
COc1ccc(CNC(=O)c2sccc2-c2ccccc2)cc1OC,0
CN1CCC(C(=O)N2Cc3ccccc3CC3(CCCN(Cc4ccncc4)C3)C2)CC1 (stereo unspecified),0
CN(C)Cc1nnc(C2CC(NC(=O)c3ccc4c(c3)CCC4)C2)n1C (stereo unspecified),0
Cc1nn(CC(=O)NCc2cccc(Br)c2)c(=O)c2cccn12,0
Cc1cccc(CN2CCC3(CC2)Cc2ccccc2CNC3=O)c1,0
Cc1cc(C)c(CNC(=O)c2cc(-c3cnn(C)c3)cc3c2OCCN3C(C)C)c(=O)[nH]1,28µM
O=C(NCC1CC1)c1nc2c(o1)CCN(Cc1ccc3[nH]ccc3c1)CC2,0
COC[C@@H]1CN(C(=O)c2cc3ccc(OC)cc3[nH]2)C[C@H]1C(N)=O,0
CNC(=O)c1cccc(-c2cnc3[nH]cc(CC(=O)Nc4ccccc4Cl)c3c2)c1,0
CC(C)CNc1nc(-c2ccc3c(c2)CC(C)N3S(C)(=O)=O)cs1 (stereo unspecified),0
O=C(Nc1cccn2nc(C3CCC3)nc12)c1ccc(F)cc1F,31.6µM
COc1ccccc1NC(=O)C(C)OC(=O)c1cccnc1 (stereo unspecified),0
CN(C)c1ccc(CN(CC2CCCO2)C(=O)c2ccc(Br)cc2)cc1 (stereo unspecified),0
Cc1nn2c(c1-c1ccccc1-c1ccccc1)N(Cc1cccc(O)c1)CCC2,28µM
C[Si](C)(C)C#C/C=C/S(=O)(=O)c1ccccc1,0
Cc1oc(-c2ccccc2)nc1C(=O)NCCN1CCOCC1,0
O=C(O)CNS(=O)(=O)c1cccnc1,0
CC(C)c1nc2c(c(-c3ccc(O)cc3)n1)CCN(Cc1cccc3ccccc13)CC2,0
CCn1nccc1C(=O)NCc1cc(C)cc2c(C)c(-c3ccccc3)[nH]c12,12.6µM
CCOC(=O)C1=C(CN(Cc2ccco2)C2CCCC2)NC(=O)NC1c1ccc(C)cc1 (stereo unspecified),0
Cc1ccc2nc(C)cc(C(=O)O)c2c1,0
c1cn(CCc2noc(C3CCCO3)n2)c(-c2nc3c(s2)CCCC3)n1 (stereo unspecified),32µM
O=C(c1ccc(Cn2nnc3ccccc32)cc1)N1CCN(S(=O)(=O)c2ccccc2)CC1,0
CC(=O)N1CCN(C(=O)c2cc(C3CC3)nc3ccccc23)CC1,0
SMILES,KDM5B inhibitor
Cc1ccc(-c2ccc(=O)n(CC(=O)Nc3ccc(F)c(Cl)c3)n2)cc1C,0
COc1ccc(-c2nc(Cn3c(-c4cccc(Cl)c4)nc(C)c(CCO)c3=O)c(C)o2)cc1,28µM
CCc1cccc2c(C(=O)CN3CCN(CC(=O)NC4CC4)CC3)c[nH]c12,0
CNC(=O)NC(=O)C(C)n1nc(C(=O)O)c2ccccc2c1=O (stereo unspecified),0
Cc1oc(-c2cccc(Cl)c2)nc1CN1CCOCC1,0
CCN1C(=O)CCc2cc(NC(=O)c3ccc(OC(F)(F)F)cc3)ccc21,0
Cc1ccsc1CN(CC1CCCO1)C(=O)COc1ccccc1 (stereo unspecified),0
CC(C)(C)C(=O)N[C@H]1CO[C@H]2[C@@H]1OC[C@@H]2Nc1nccc(-c2ccc(-c3ccccc3)cc2)n1,0
Cc1cc2oc(=O)cc(CN3CCCCCC3)c2cc1Cl,0
CC1(C(=O)NCc2cccnc2)CCCc2cnc(Nc3ccccc3F)nc21 (stereo unspecified),0
O=C1CCC(C(=O)N2CCc3nc(-c4cccc(F)c4)[nH]c3C2)NC(=O)N1 (stereo unspecified),22µM
O=C(COc1ccccc1)N1CCC(Oc2cnc3c(ccn3-c3cncnc3)c2)CC1,0
COc1ccc(OC)c(NC(=O)Cn2c(-c3ccc(F)cc3)nc(C)c(CCO)c2=O)c1,20µM
COc1ccc(-c2nc(C3CC(=O)N(c4ccc(F)cc4)C3)no2)cc1 (stereo unspecified),0
CCCCCCOc1ccc(C(=O)COC(=O)c2ccc(Br)cc2)cc1,0
Cc1ccc(CNc2nc(N)c([N+](=O)[O-])c(Nc3cccc(Cl)c3)n2)cc1,0
COc1ccc(CCc2nc3nccc(-c4ccc(OC)c(OC)c4)n3n2)cc1,28µM
COc1ncc(-c2ccnc(-c3nnc(C)n3-c3ccccc3)c2)cn1,0
Cc1nnnn1-c1cccc(-c2nc(C3CCOC3)no2)c1 (stereo unspecified),0
O=C(O)CCCN1CCCCCC1,0
COC(=O)CN1CCCC1Cc1cccc(OC)c1 (stereo unspecified),0
Cc1cc(Cl)ccc1OCCCC(=O)OCC(=O)c1c(N)n(C)c(=O)n(C)c1=O,0
CCCS(=O)(=O)N1CC[C@@H](CC(=O)O)[C@@H](CC2=NCCc3cc(OC)ccc32)C1,32µM
Cc1cc(C)c(CNC(=O)c2cc(-c3ccccc3F)cc3c2OCCN3C(C)C)c(=O)[nH]1,31.6µM
COc1cc(SC)ccc1C(=O)Oc1ccc(C(C)(C)C)cc1,0
SMILES,KDM5B inhibitor
O=C(Cn1cccc1-c1nc(-c2ccc(F)cc2)no1)NCc1ccc(Cl)cc1,0
Cc1ccc(-c2nc(C)sc2CC(=O)NCC23CC4CC(CC(C4)C2)C3)cc1,0
CCOC(=O)c1c(C)c(CCC(=O)NCCN2CCCC2)c(C)n1C,0
COCc1ccc2c(c1)c(OC(C)(C)C(=O)NCCCn1ccnc1)nn2CCC(C)C,35µM
O=C(COc1ccc(Cl)cc1)NCCc1csc(-c2ccncc2)n1,0
Cc1nnc(-c2cc(-c3cccc(O)c3)ccn2)n1CCc1ccccc1,0
CC(O)CCn1ccc2[nH]c(=O)c(C#N)cc2c1=O (stereo unspecified),0
COc1cccc(/C=C(/CCC(=O)O)c2nc3ccccc3s2)c1,0
CC[C@H]1CN(C(=O)N2CCOCC2)CC[C@H]1CC(=O)N1CCOCC1,0
Cc1ccc(Cl)cc1NC(=O)Nc1nnc(N(C)Cc2ccccc2)s1,0
COc1ccc(-c2csc(/C(C#N)=C\c3ccccc3C(F)(F)F)n2)cc1,0
CCCOc1cccc(C(=O)Nc2scc(-c3ccc(OC)c(OC)c3)c2C(=O)OC)c1,0
Cn1cccc1/C=N/N1CCN(Cc2ccccc2)CC1,0
COc1ccc(Cl)cc1C(=O)N1CCCC(c2[nH]ccc2C(N)=O)C1 (stereo unspecified),0
Cc1cc(C)nc(SCc2ccc(-c3nc(C4CCOC4)no3)o2)n1 (stereo unspecified),0
O=C1[C@H]2CN(Cc3cccc(Cl)c3)C[C@H]2C(=O)N1CCN1CCc2ccccc2C1,0
Cc1ccc(/C=C/C(=O)NCc2ccco2)cc1,0
Cc1ccccc1OCCNC(=O)c1cc(=O)c2ccccc2o1,0
Cc1nc2ccc(C(=O)N3C[C@@H]4CCN(C)C[C@]4(C(=O)O)C3)cc2s1,0
Cc1cc2cccc(-c3nc(C4CCOC4)no3)c2o1 (stereo unspecified),22µM
Cc1ccc2[nH]c(C(=O)NCc3ccc4c(c3)OCO4)cc2c1,0
CC(=O)N1CCC(Cc2noc(-c3ccncc3)n2)C1 (stereo unspecified),0
Cc1ccc(N2CC(c3noc(-c4cc(F)cc(F)c4)n3)CC2=O)cc1 (stereo unspecified),0
COc1ccc2cc(CNC(=O)c3cc4ccc(OC)cc4nc3C)ccc2c1,0
Cc1cnc2c(S(=O)(=O)NCC3CCOC3)cccc2c1 (stereo unspecified),0
COCCN1CCCC2(CCN(C(=O)COc3cccc(C)c3C)C2)C1=O (stereo unspecified),0

# Source: PubChem BioAssay
